The source of these data is ChEMBL document CHEMBL3988442, “University of Dundee, Small-Polar-MMV Screening Library” (2021).

The target of the assay is AMP-activated protein kinase, AMPK (Homo sapiens) (UniProt P54646+O43741+P54619+Q9UGJ0+Q9Y478+Q13131+Q9UGI9). The assay can be described thus: AMP-dependent Kinase enzyme assay. An in vitro enzyme assay that detects ADP turnover that is directly proportional to AMPK activity. This uses naive AMPK that is activated during the assay with MK-8722. It is filed as functional. Also on record: scale not given: direction of the effect not stated beside the values. The conditions noted are these: 30 µM.
Turning to `Cc1nn(C)c2nc(N(Cc3nccs3)C3CC3)sc12`, the Percent Effect was 1.18%.

Consider `COCCN(CC(F)F)c1cc(C(F)(F)F)nc2ncnn12`, for which the Percent Effect was found to be 3.49%.

Regarding `COCCN1CC(=O)N2CC[C@@H](O)C[C@H]2C1=O`, the Percent Effect was -8.25%. As for `CC(NC(=O)C1CC1)C(=O)N(C)Cc1ccsc1` (stereo not given), the Percent Effect is -1.9%. Then `CCc1ccc(-c2noc(Cn3nc(C(N)=O)ccc3=O)n2)cc1`, with -8.7%; and `Cc1cc(CN(CC(N)=O)CC(C)C)no1`, with -8.69%. In the case of `C=C(C)COc1cccc(CNCCc2nc(N)cc(O)n2)c1`, the Percent Effect turned out to be 3.76%. Turning to `Cc1cccn2cc(CN3CCC(N4CCN(C)C4=O)CC3)nc12`, the Percent Effect worked out at 0.324%. Consider `CCC(=O)NC(C)c1ccccc1C` (stereo not given), for which the Percent Effect came out at 14.9%. Then `Cc1nonc1CNC(=O)C(C)Oc1cccc(F)c1` (stereo not given), with 11.1%; and `Cc1cc(C(F)(F)F)nc(CNC(=O)CCn2cccn2)n1`, with 12.2%; and `CCCN(CCC)C(=O)CN1CCCC1C(=O)N(C)C` (stereo not given), with -3.78%. Next, `CN(C)Cc1cn(-c2ccccc2C(=O)NCC2CCCCN2C)cn1` (stereo not given): -15.9%; `CC(C(=O)NCC(C)(C)c1ccc2c(c1)OCO2)n1ccnc1` (stereo not given): 0.66%. Then `COc1cccc([C@@]2(O)CC[C@@H]3CN(C(=O)c4c[nH]nc4C)C[C@@H]32)c1`, with 10.8%; and `COCC1(C(=O)N[C@H]2CN(c3nnc(C)s3)C[C@@H]2C2CC2)CCC1`, with 9.28%; and `Cc1ccc2c(c1)cc(CN1CC[C@](C)(O)[C@H](C)C1)n2C`, with 9.89%. Take `CN(C)CCN(Cc1cccc(F)c1)C(=O)c1ccn(C)c(=O)c1`: the Percent Effect came to 9.63%. Turning to `O=C(Cn1ccc2ncccc2c1=O)N1CCSCC1`, the Percent Effect is -4.34%. Then `CC(CNC(=O)c1cnc[nH]1)Oc1ccccc1Br` (stereo not given), with 10.3%. `Cc1ccnc2c1NC(=O)CN2C(=O)CCC(F)(F)F`: the Percent Effect is 1.79%. Turning to `CCNC(=O)[C@@H]1C[C@H](N)CN1c1cc(C(F)(F)F)nc(N(C)C)n1`, the Percent Effect is -12%. On to `CCc1ccc(C(=O)NC[C@H]2CCCN2C(=O)c2ccc(CC)o2)o1`, for which the Percent Effect is -0.868%.

As for `COc1cccc(S(=O)(=O)N2CCOC(C)(C(N)=O)C2)c1` (stereo not given), the Percent Effect was 22.4%. With `Cc1ccccc1C(=O)NC[C@@H]1CCN(C(=O)CN2CCCC2)C[C@H]1O`, the Percent Effect is -0.0834%. For `CCCS(=O)(=O)CC(=O)Nc1ccsc1`, the Percent Effect is -1.52%. On to `NC(=O)C1CCCN1Cc1nccn1CC(F)(F)F` (stereo not given), for which the Percent Effect came out at 1.35%. Then `CCC(NC(=O)NC1CCN(S(C)(=O)=O)CC1)c1cccs1` (stereo not given), with -3.19%.

For `O=C(NC1CC1)C1CNCCN1C(=O)CCOc1ccccc1` (stereo not given), the Percent Effect amounted to 4.98%. Turning to `Cn1ccnc1-c1cn(CCc2nnc(N)s2)nn1`, the Percent Effect was -14.9%. Next, `CC(C)[C@@H]1CN(Cc2cnc3c(S(C)(=O)=O)cnn3c2)C[C@H]1N(C)C`: -8.81%. Then `Cc1nn(C)c2nc(NC3CCNCC3)sc12`, with 0.889%; and `Cc1ccnc2c1NC(=O)CN2C(=O)CCc1ccccc1`, with -1.93%; and `COC(=O)c1ccc(Cn2cccc(C(F)(F)F)c2=O)c(OC)c1`, with 6.82%. For the compound `COC(=O)c1sc(C(NC(=O)c2ccccc2)C2CC2)nc1C` (stereo not given), the Percent Effect was -2.15%. On to `CCCc1nnc(N2CCC(N3CCCC(O)C3)CC2)o1` (stereo not given), for which the Percent Effect is 4.12%. Next, `COc1cccc(CN(C)C(C)C(=O)Nc2nc(C)c(C)s2)c1` (stereo not given): 5.13%; `CN(Cc1cccc(-n2cccn2)c1)Cc1c[nH]cn1`: -6.63%; `Cn1ncnc1NCc1ccc(Cl)cc1`: 7.15%.

On to `CS(=O)(=O)CCCN1CCSCC1c1ccc(Cl)cc1` (stereo not given), for which the Percent Effect was -4.65%.
